# Reference: PubChem BioAssay
# Calls of active or inactive are those of the source.
# Columns and labels:
# [1] = small molecules captured by biotinylated probe aFSTL3 – biochemical, small-molecule microarray, fluorescence 635/667, stem cell growth factor project, primary screen (AID 1064); conditions: higher = more signal;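 also: measures binding of the biotinylated anti-FSTL3 antibody to printed compounds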
# [2] = binders from COS7 lysate, DM2A8 probe, primary screen, torsin A project, cell lysate, small-molecule microarray, fluorescence 635/667 (AID 1065); conditions: higher = more signal, COS7 lysate expressing mutant human TOR1A
# [3] = small molecules captured by biotinylated probe aFGF2 – biochemical, small-molecule microarray, fluorescence 635/667, stem cell growth factor project, primary screen (AID 1067); conditions: higher = more signal;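 also: measures binding of biotinylated aFGF2 protein to printed compounds on slides; z-score merges feature fluorescence and signal-to-noise across triplicate slides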
# [4] = small molecules captured by biotinylated probe aFGF10 – biochemical, small-molecule microarray, fluorescence 635/667, stem cell growth factor project, primary screen (AID 1071); conditions: higher = more signal;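 also: score merges 667 nm spot intensity and signal to noise from triplicate slides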
# [5] = biological target: Neurogenic locus notch homolog protein 2 (Homo sapiens) (UniProt Q04721); experiment: small molecules binding Notch2 protein – biochemical, small-molecule microarray, 635 nm fluorescence, stem cell growth factors, primary screen (AID 1073); conditions: higher = more signal
# [6] = biological target: Pro-neuregulin-1, membrane-bound isoform (Homo sapiens) (UniProt Q02297); experiment: small molecules binding neuregulin-1 protein – biochemical, small-molecule microarray, fluorescence 635/667, psychiatric disease protein project, primary screen (AID 1075); conditions: NRG1 binding, 635 nm fluorescence, higher = more signal;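 also: score combines 667 nm spot fluorescence with signal to noise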
# [7] = system: Neuregulin-1 EGF-like domain; experiment: small molecules binding NRG1 EGF domain – biochemical, small-molecule microarray, 635 nm fluorescence, primary screen (AID 1081); conditions: higher = more signal;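 also: binding of the protein to compounds printed on small-molecule microarray slides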
# [8] = FRG1 expression reporter modulators in myotubes – cell-based, C2C12 myotubes, firefly/Renilla luciferase, luminescence, FRG1 inhibition for FSHD, primary screen (AID 1084); conditions: FRG1 promoter luciferase, higher = more signal, called active from +8 up or from −8 down
# [9] = small molecules captured by biotinylated probe aFST – biochemical, small-molecule microarray, fluorescence 635/667, stem cell growth factor project, primary screen (AID 1086); conditions: higher = more signal;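 also: score merges 667 nm fluorescence with signal-to-noise of each printed compound spot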
# [10] = binders of probe aHhip on microarray, primary screen, stem cell growth factor project, biochemical, small-molecule microarray, fluorescence 635/667 (AID 1087); conditions: higher = more signal;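 also: score merges spot fluorescence at 667nm with spot signal to noise ratio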
# [11] = system: PRMT1 (protein arginine N-methyltransferase 1); experiment: small molecules binding arginine methyltransferase PRMT1 – biochemical, small-molecule microarray, 635 nm fluorescence, primary screen (AID 1088); conditions: higher = more signal;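 also: binding of Prmt1 protein to compounds spotted on small-molecule microarray slides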
# [12] = growth effects on S. cerevisiae YJM789 – YJM789 clinical isolate, OD600, 24 h, basal, primary screen (AID 1089); conditions: higher = more signal, called active from +8 up or from −8 down;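 also: growth of clinical yeast isolate S. cerevisiae YJM 789 seeded 1000 cells per well; test concentration not given here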
# [13] = S. pombe growth modifiers, basal conditions – strain 972, OD600, 24 h, no modulator, primary screen (AID 1090);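 also: basal condition with compound alone and no growth modifier present; test concentration not given here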; conditions: S. pombe 972 growth, higher = more signal, called active from +8 up or from −8 down
# [14] = budding yeast growth modifiers under rapamycin – strain BY4716, OD600, 96 h, primary screen (AID 1091); also: test concentration not given here; conditions: S. cerevisiae BY4716 + rapamycin, higher = more signal, called active from +8 up or from −8 down
# [15] = biological target: Torsin-1A-interacting protein 2 (Homo sapiens) (UniProt Q8NFQ8); experiment: small molecules binding lysate-expressed LULL1 – cell lysate, human LULL1 lysate, 635/667 nm fluorescence, primary screen (AID 1092); conditions: small-molecule microarray, hLULL1 lysate binding, 635 nm fluorescence; higher = more signal;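 also: probe is lysate of COS7 cells overexpressing human LULL1; score merges per-feature 667 nm fluorescence with signal-to-noise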
# [16] = optical density change of DRC41 E. coli – strain DRC41, OD650, 24 h, E. coli filamentation project, primary screen (AID 1093);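 also: MC1000 strain lacking acrAB efflux and sulA so SOS filamentation is blocked; test concentration not given here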; conditions: E. coli DRC41 growth, higher = more signal, called active from +8 up or from −8 down
# [17] = probe aLefty2 binding to arrayed compounds – biochemical, biotinylated probe, 635/667 nm fluorescence, primary screen (AID 1094); conditions: small-molecule microarray, higher = more signal;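 also: score merges spot fluorescence near 667 nm with spot signal-to-noise ratio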
# [18] = system: Noggin (protein binding on small-molecule microarray); experiment: small molecules binding Noggin protein – biochemical, 635/667 nm fluorescence, primary screen (AID 1095); conditions: 635 nm fluorescence, higher = more signal;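 also: score merges 667 nm feature fluorescence with signal to noise over triplicate slides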
# [19] = biological target: Neurogenic locus notch homolog protein 3 (Homo sapiens) (UniProt Q9UM47); experiment: small molecules binding NOTCH3 protein – biochemical, 635/667 nm fluorescence, primary screen (AID 1096); conditions: small-molecule microarray, 635 nm fluorescence, higher = more signal
# [20] = probe aEGFR binding to arrayed compounds – biochemical, biotinylated probe, 635/667 nm fluorescence, primary screen (AID 1097); conditions: small-molecule microarray, higher = more signal;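 also: probe is a biotinylated anti-EGFR antibody binding compounds printed on slides; score combines fluorescence near 667 nm and signal to noise of each spot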
# Neurogenic locus notch homolog protein 3 (Homo sapiens), sequence (Q9UM47 whole entry, looked up): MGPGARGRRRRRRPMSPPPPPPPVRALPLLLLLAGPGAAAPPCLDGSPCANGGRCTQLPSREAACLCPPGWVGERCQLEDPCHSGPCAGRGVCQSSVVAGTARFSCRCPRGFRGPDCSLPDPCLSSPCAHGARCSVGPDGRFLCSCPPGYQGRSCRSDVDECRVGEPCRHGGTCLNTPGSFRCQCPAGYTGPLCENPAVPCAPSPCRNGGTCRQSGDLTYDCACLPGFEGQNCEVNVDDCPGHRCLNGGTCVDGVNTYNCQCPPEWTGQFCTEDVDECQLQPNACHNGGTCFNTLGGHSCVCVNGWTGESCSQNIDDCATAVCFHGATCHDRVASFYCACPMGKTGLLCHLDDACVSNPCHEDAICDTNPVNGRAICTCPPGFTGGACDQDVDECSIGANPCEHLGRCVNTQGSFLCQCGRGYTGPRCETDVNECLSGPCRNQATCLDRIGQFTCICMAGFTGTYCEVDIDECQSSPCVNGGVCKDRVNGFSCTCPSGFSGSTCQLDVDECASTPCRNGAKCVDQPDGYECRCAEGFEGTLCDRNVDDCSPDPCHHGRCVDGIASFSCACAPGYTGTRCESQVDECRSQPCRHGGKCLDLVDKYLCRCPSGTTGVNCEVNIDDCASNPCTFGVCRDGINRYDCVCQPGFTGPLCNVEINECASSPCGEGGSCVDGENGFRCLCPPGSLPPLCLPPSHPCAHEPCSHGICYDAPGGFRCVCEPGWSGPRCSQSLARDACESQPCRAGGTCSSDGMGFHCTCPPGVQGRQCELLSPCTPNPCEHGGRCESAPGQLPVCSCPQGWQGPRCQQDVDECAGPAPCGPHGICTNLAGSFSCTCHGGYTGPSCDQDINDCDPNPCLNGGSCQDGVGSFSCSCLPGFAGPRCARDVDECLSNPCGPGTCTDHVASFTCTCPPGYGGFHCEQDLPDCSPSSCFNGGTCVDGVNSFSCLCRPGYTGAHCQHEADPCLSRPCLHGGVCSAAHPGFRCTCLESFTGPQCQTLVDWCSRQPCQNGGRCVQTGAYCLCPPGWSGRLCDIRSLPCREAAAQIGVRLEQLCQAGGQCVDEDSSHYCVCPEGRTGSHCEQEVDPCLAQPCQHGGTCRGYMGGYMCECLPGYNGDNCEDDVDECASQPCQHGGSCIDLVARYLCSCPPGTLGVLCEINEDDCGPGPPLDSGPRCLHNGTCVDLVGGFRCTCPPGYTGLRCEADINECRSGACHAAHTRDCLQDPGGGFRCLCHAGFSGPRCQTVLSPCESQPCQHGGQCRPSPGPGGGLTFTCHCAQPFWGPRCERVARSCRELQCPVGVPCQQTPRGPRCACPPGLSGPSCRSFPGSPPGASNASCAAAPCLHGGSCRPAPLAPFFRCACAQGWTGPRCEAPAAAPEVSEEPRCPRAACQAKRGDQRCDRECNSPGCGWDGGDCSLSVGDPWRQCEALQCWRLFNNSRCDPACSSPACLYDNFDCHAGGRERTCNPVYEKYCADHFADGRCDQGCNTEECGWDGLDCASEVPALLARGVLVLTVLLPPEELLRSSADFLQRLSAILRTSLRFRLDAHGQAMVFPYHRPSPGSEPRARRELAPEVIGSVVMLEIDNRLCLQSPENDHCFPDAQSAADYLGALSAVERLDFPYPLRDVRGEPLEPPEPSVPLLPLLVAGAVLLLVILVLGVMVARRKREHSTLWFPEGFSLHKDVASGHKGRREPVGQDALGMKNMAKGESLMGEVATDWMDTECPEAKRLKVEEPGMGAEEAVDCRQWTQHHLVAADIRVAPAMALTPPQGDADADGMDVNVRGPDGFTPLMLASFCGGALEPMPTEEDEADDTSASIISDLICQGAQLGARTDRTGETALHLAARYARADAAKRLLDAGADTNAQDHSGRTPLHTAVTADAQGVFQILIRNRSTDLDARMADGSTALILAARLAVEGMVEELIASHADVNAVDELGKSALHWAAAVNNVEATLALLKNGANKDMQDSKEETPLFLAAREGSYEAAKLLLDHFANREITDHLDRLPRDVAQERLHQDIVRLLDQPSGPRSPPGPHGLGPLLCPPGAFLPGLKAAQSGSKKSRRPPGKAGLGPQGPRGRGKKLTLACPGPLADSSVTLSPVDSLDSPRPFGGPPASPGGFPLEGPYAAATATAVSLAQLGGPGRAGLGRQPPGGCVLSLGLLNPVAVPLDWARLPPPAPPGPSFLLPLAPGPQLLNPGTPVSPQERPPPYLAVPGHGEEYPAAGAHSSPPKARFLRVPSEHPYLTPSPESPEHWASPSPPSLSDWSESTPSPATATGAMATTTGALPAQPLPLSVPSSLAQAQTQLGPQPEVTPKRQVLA
# Pro-neuregulin-1, membrane-bound isoform (Homo sapiens), sequence (Q02297 whole entry, looked up, the tested form may be a part, canonical isoform): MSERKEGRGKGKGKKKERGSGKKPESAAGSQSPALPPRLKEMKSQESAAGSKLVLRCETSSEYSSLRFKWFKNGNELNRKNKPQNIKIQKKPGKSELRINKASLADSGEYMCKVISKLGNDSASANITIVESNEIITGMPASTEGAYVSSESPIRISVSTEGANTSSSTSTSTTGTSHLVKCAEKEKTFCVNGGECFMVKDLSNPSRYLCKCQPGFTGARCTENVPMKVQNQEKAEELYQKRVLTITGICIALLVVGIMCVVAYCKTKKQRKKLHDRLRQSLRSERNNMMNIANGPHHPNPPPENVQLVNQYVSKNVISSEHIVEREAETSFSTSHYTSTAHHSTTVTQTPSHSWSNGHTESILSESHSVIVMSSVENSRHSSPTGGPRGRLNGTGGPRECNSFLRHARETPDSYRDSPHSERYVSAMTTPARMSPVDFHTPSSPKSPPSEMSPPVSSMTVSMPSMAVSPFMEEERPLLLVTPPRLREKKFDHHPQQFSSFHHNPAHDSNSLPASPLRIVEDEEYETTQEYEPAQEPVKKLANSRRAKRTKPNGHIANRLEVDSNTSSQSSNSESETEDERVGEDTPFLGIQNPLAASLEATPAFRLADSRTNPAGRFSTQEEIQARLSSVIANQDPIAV
# Torsin-1A-interacting protein 2 (Homo sapiens), sequence (Q8NFQ8 whole entry, looked up): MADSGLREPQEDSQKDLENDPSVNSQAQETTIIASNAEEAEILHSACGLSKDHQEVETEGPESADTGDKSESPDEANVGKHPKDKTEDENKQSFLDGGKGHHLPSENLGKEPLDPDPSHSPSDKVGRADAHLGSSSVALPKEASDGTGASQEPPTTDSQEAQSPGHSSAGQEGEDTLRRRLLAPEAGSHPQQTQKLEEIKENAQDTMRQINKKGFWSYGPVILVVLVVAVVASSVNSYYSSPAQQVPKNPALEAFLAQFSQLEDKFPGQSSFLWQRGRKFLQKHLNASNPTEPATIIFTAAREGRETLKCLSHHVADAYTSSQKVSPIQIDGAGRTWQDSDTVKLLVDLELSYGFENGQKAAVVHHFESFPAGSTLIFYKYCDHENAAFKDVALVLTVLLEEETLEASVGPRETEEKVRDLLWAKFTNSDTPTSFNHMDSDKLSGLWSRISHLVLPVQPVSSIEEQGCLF
Compound,composite z-score [1],composite z-score [2],composite z-score [3],composite z-score [4],composite z-score [5],composite z-score [6],composite z-score [7],z-score [8],composite z-score [9],composite z-score [10],composite z-score [11],z-score [12],z-score [13],z-score [14],composite z-score [15],z-score [16],composite z-score [17],composite z-score [18],composite z-score [19],composite z-score [20]
O=C1C2C=CC(C(O)c3cccc4ccccc34)N(n3cnnc3)C2C(=O)N1Cc1ccccc1 (stereo not given),1.45,0.0748,0.737,0.774,0.309,0.704,0.821,-0.259 (inactive),1.8,0.506,-0.117,-26.6 (active),-16.1 (active),-0.0039 (inactive),0.846,-1.18 (inactive),0.93,0.56,0.467,0.804
CCN(CC)c1ccc(N2CC=CC34O[C@@H]5/C=C\CCCOC(=O)C5[C@H]3C(=O)N(CCCO)[C@@H]4C2=O)cc1 (stereo not given in full),0.485,-0.701,-0.113,-0.883,-0.991,1.45,0.657,2.31 (inactive),-1.19,-0.137,1.42,-1.14 (inactive),-0.249 (inactive),-0.511 (inactive),3.65,-0.204 (inactive),-0.158,-1.03,-0.21,-0.287
C=C[C@H](C)[C@H](OC(=O)Nc1ccc(OC)cc1)c1ccc(O)c2ccccc12,0.436,-0.0826,-0.121,-0.148,-0.714,-0.322,0.957,3.63 (inactive),-0.304,-0.124,-0.0544,-25.3 (active),-20.9 (active),-3.05 (inactive),0.645,0.355 (inactive),-0.151,0.585,0.0103,-0.222
[N-]=[N+]=NCc1ccccc1C[C@]1(C(=O)N2CCOCC2)N=C(c2ccc(OCCCO)cc2)O[C@H]1c1ccccc1,0.303,0.18,-0.0455,0.686,0.412,0.766,0.542,-3.67 (inactive),0.912,-0.0994,1.46,-0.432 (inactive),-9.19 (active),31.6 (active),2.33,1.33 (inactive),-0.162,1.15,0.673,-0.0509
CC(C)(C)OC(=O)CC[C@@]1(C(=O)NCC(O)CO)N=C(c2ccc(OCCCO)cc2)O[C@@H]1c1ccccc1 (stereo not given in full),0.222,1.68,-0.11,0.0407,0.739,1.8,1.35,1.74 (inactive),0.74,0.12,1.46,0.531 (inactive),0.18 (inactive),0.375 (inactive),3.77,-0.103 (inactive),0.0689,-0.364,0.356,-0.071
C=CC[C@]1(C(=O)O)N=C(c2ccc(OCCCO)cc2)O[C@H]1c1ccccc1CN=[N+]=[N-],0.736,-0.43,-0.144,-0.638,-0.129,0.743,0.467,2.22 (inactive),0.182,-0.275,-0.697,0.442 (inactive),0.263 (inactive),0.602 (inactive),1.55,0.143 (inactive),-0.135,-0.383,-0.522,-0.0239
O=C1NC(=O)C2C1C=CC(C(O)c1cccs1)N2Nc1ccccn1 (stereo not given),0.151,-0.133,0.0094,0.692,1.14,0.689,0.877,0.304 (inactive),0.282,-0.188,0.394,0.378 (inactive),-0.31 (inactive),0.206 (inactive),1.12,-0.248 (inactive),0.305,0.0671,0.242,0.119
CCCC[C@@H]1C[C@H]1[C@@H](NC(=O)c1ccco1)c1ccccc1,1.29,-0.52,-0.171,-0.511,-2.22,-0.44,-0.454,-0.192 (inactive),-0.945,-0.0275,-0.206,-0.867 (inactive),-15.3 (active),-0.0654 (inactive),-0.832,-1.61 (inactive),-0.121,-1.77,-0.716,-0.25
CC(C)C(O)C1C=CC2C(=O)N(C)C(=O)C2N1N1CCCCC1 (stereo not given),-0.201,-0.145,-0.0412,0.651,1.51,0.856,1.24,0.554 (inactive),0.772,-0.0391,0.594,0.252 (inactive),0.891 (inactive),-0.199 (inactive),3.58,-1.46 (inactive),0.169,0.315,0.217,0.0635
CC1CC/C=C\[C@H]2OC34C=CCN(c5ccc6ccccc6c5)C(=O)[C@H]3N(CCCCCO)C(=O)[C@@H]4C2C(=O)O1 (stereo not given in full),-0.46,-0.0205,-0.159,-1.01,-1.04,-0.712,-0.734,0.772 (inactive),-0.818,-0.306,-0.712,0.231 (inactive),0.0271 (inactive),-0.32 (inactive),-1.87,-0.603 (inactive),0.182,-1.21,-0.7,-0.233
